High-throughput results as filed in PubChem.
PfHsp40 rescue – compounds rescuing yeast from Plasmodium falciparum HSP40 toxicity. S. cerevisiae expressing PfHsp40, growth rescue, ATP luminescence. AID 504582. 0.68% of 340,000 active. growth rescue, % at 12.5 µM; in the data active = growth rescue above about 28%, passing the limit was not always enough;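 note: yeast W303a lacking pdr1 and pdr3 grown in galactose medium; growth measured after three days at 30 °C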
DUSP3 inh – blocks human VHR1 dual specificity phosphatase; P51452; recombinant VHR phosphatase, pNPP absorbance; inhibition, % at 13.3 µM; 0.52% of 290,000 active; in the data active = inhibition above about 50%
Target sequence (P51452 whole entry, looked up): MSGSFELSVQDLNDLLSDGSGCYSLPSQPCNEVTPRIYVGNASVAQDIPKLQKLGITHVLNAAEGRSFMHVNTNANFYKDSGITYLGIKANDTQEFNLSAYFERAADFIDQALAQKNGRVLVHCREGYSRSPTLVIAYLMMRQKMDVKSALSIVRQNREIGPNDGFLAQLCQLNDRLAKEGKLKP
ugtP null kill – growth inhibition of S. aureus ugtP deletion strain. AID 1259309. growth inhibition, % (test concentration not listed). 0.54% of 330,000 active. S. aureus RN4220 ugtP deletion, OD600 growth, 16 h; in the data active = growth inhibition above about 68%;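 note: plate controls were untreated wells for no effect and antibiotic for full effect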
Mtb hypoxia rep – inhibitors of hypoxia-regulated fluorescent reporter in Mycobacterium tuberculosis. M. tuberculosis hypoxia-regulated fluorescent reporter, fluorescence. fluorescence inhibition, % (concentration not given with the values). 0.1% of 300,000 active. AID 1159583; in the data active = fluorescence inhibition mostly above about 23%, no sharp cut-off; inactive = mostly below about 17%
Sa RN4220 lethal – S. aureus RN4220 growth inhibition; 0.33% of 330,000 active; OD600, 16 h; AID 1259311; inhibition, % (concentration not given with the values); in the data active = inhibition above about 85%;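 note: plate controls were untreated cells for no effect and reference antibiotic for full effect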
SSB-PriA inh – blocks PriA binding to SSB C-terminal tail. AlphaScreen SSBct-PriA binding, biotinylated peptide. inhibition, % at 33 µM. 0.6% of 430,000 active; in the data active = inhibition mostly above about 37%, no sharp cut-off; inactive = mostly below about 20%;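 note: plate controls were negative control peptide for no effect and reference peptide for full effect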
Starred values were filed as active, the others as inactive; i = inactive; . = not tested or not shown; + = active, no number; ! = a repeat was not active. Hits are enriched below; roughly 1.8% of the tested compounds scored in any of these assays.

SMILES	PfHsp40 rescue	DUSP3 inh	ugtP null kill	Mtb hypoxia rep	Sa RN4220 lethal	SSB-PriA inh
O=C(CCc1ccccc1O)N/N=C/c1ccc(Sc2cccc3cccnc23)o1	1	28	.	.	.	.
Cc1nn(-c2ccc([N+](=O)[O-])cc2)c2c1C(c1ccc(OC(F)F)cc1)N1C(=N2)C(=O)Nc2ccccc21 (configuration not stated)	-1	12	.	.	.	-19
Fc1ccccc1-c1nc(-c2ccc(Cl)cc2)no1	2	.	-3	3	-2	-21
C=CCc1ccc(O)c(-c2ccc(O)c(CC=C)c2)c1	233*	-6	15	.	-6	4
C=CCCC(=O)N1CCCC(C(=O)c2cccc(OC)c2)C1 (configuration not stated)	-1	57*	9	15	1	-14
CCCCCCCCCn1c2c(c(=N)c3c1CCC3)CCC2	-1	4	101*	24	100*	3
CCC(=O)NC(c1cccs1)c1cc([N+](=O)[O-])c2cccnc2c1O (configuration not stated)	0	-2	98*	3	96*	75
CC(Oc1ccccc1)C(=O)NC1C(=O)N2C1SC(C)(C)C2C(=O)O (configuration not stated)	0	36	100*	-4	100*	-9
Cc1ccc(S(=O)(=O)/C(C#N)=C/N2CCN(c3cccc(C(F)(F)F)c3)CC2)cc1	.	.	.	.	.	-3
O=C(Nc1ccccc1)Nc1ccncc1	-1	12	3	1	1	-7
Cc1ccc2cccc(C(=O)N3CC(S(=O)(=O)CC(C)C)C3)c2n1	.	.	.	.	.	-3
C/C(=N\NC(=O)c1ccc(F)cc1)c1ccccn1	0	2	.	.	.	.
Cc1ccc(C)c(S(=O)(=O)N2CCN(Cc3cc4c(cc3O)OCO4)CC2)c1	-1	.	1	4	9	41*
COCC(=O)NCCn1ncc2c(N3CCOCC3)ncnc21	.	.	.	.	.	-7
O=C(N/N=C/c1cn(-c2ccccc2)nc1-c1cc2ccccc2o1)c1ccncc1	180*	-5	.	.	.	.
O=C(Nc1ncccc1O)c1cccc(S(=O)(=O)N2CCCC2)c1	1	.	6	2	2	-7
CC(=O)OCC1=C(C(=O)O)N2C(=O)C(NC(=O)c3ccc(COc4c(C)cccc4Cl)o3)C2SC1 (configuration not stated)	1	11	100*	9	96*	-12
O=C(Oc1ccc(Cl)c2cccnc12)c1ccco1	7	16	5	13	91*	52*
CCCCCCCCSc1nnc(N=CN(C)C)s1	.	.	14	4	11	-16
Cc1ccc2c(c1)c(C1=c3ccccc3=NC1=O)c(O)n2C	1	-2	97*	24	98*	-7
O=C(c1ccco1)N1CCN(c2cc(C(F)(F)F)nc3ncnn23)CC1	0	52*	-3	0	-1	-9
Cc1cccc2sc(NNC(=O)c3ccc(S(=O)(=O)N4CCc5ccccc5C4)cc3)nc12	410*	15	-37	4	-8	-5
O=C(O)CCc1ccc(-c2ccccc2)n1-c1cccc(C(=O)O)c1	16	.	1	4	2	-10
CN(C)CCCN(C(=O)c1cc(-c2cccs2)nc2ccccc12)c1nc2c(F)cccc2s1	0	20	-24	-5	-5	52*!
O=[N+]([O-])c1ccccc1/C=N/N1CCN(Cc2ccccc2)CC1	0	58*	.	.	.	.
SMILES	PfHsp40 rescue	DUSP3 inh	ugtP null kill	Mtb hypoxia rep	Sa RN4220 lethal	SSB-PriA inh
Oc1cccc2ccc(/C=C/c3ccccc3Cl)nc12	0	66	91*	11	83	-1
O=C(Nc1ccc(CN2CCN(c3ccccn3)CC2)cc1)Nc1ccc2c(c1)OCO2	.	.	.	.	.	50*
Cn1c(N2CCN(C(=O)NC(c3ccccc3)c3ccccc3)CC2)nc2ccccc21	.	.	.	.	.	-16
CC1(C)S[C@@H]2[C@H](NC(=O)COc3ccccc3)C(=O)N2C1C(=O)OCc1cc2ccccc2n1S(=O)(=O)c1ccccc1 (some centres not stated)	.	1	.	.	.	.
CCOc1ccccc1CNS(=O)(=O)c1ccc2[nH]c(=O)sc2c1	-1	-16	46	.	4	-8
CCOC(=O)CCC(=NNC(N)=O)c1ccc(OC)c(Cl)c1	.	.	-2	9	3	-20
COc1cc(C(=O)Sc2ccc(Cl)cc2)cc(OC)c1OC	0	17	93*	.	1	-9
CCCn1c(=NC(=O)c2ccc(C#N)cc2)sc2c(C)cc(C)cc21	.	.	.	.	.	-14
Cc1ccnc(Nc2nc(-c3ccccn3)cs2)c1	.	.	.	.	.	147*
O=C(c1ccc(=O)[nH]n1)N1CCC(Oc2cnccn2)CC1	.	.	.	.	.	-1
CCCCOc1ccc(C(=O)N2CCC(c3nc4ccccc4[nH]3)CC2)cc1	.	.	.	.	.	91*
COc1ccc(C(=O)Nc2cc(C)nn2-c2nc3c(cnn3-c3ccc(C)cc3)c(=O)[nH]2)cc1	.	.	.	.	.	0
NC(=S)NN=Cc1ccc(-c2ccccc2)o1	.	.	.	.	.	5
CCCc1nnsc1C(=O)NCCn1ccnc1-c1ncccn1	.	.	.	.	.	72*
Cc1nc(C(C)C)c(C(=O)Nc2nc(-c3ccccn3)cs2)s1	.	.	.	.	.	59*
CC(O)(CNC(=O)C(=O)Nc1ccc(F)cc1F)Cc1ccco1 (configuration not stated)	.	.	.	.	.	-10
CCCn1c(N)c(C(=O)CSc2nc(C)cs2)c(=O)[nH]c1=O	26*	-4	-5	.	4	-8
CCOC(=O)N1CCN(S(=O)(=O)c2ccc(C(=O)NNc3nc4ccc(Cl)cc4s3)cc2)CC1	274*	4	-8	-1	-6	-9
Cn1c(SCC(=O)NO)nnc1-c1c[nH]c2ccccc12	.	.	.	.	.	4
CCC(=NNc1ccccc1)c1c(O)n(C)c(=O)n(C)c1=O	.	.	.	.	.	0
CCOC(=O)c1ccsc1NC(=O)c1ccc([N+](=O)[O-])cc1	.	.	.	.	.	-9
CCOc1cc(CNCCO)cc(Br)c1OCc1ccc(Cl)cc1Cl	-1	-6	98*	25	100*	-6
Cc1ccc(S(=O)(=O)N2[C@@H](c3ccc(C(C)(C)C)cc3)C(C(=O)O)=CC[C@H]2c2ccc(C(C)C)cc2)cc1	1	.	88*	-1	97*	1
O=C(N/N=C(\c1ccccc1)c1cccnc1)c1cccc(F)c1	315*	32	.	.	.	.
COCCn1nnn(-c2ccc(NS(=O)(=O)/C=C/c3ccccc3)cc2)c1=O	.	.	.	.	.	-1
N#Cc1c(-c2ccc(Cl)cc2)n(O)c2ccccc12	284*	.	.	.	.	-5
O=C(COc1ccc(Cl)cc1)NCc1nnc(SCc2ccc(C(F)(F)F)cc2)n1-c1ccc([N+](=O)[O-])cc1	.	.	.	.	.	3
C[C@H]1C[C@H]2[C@@H]3CCC4=CC(=O)C=C[C@]4(C)[C@@]3(Cl)[C@@H](O)C[C@]2(C)[C@@]1(O)C(=O)CO	36*	-3	.	.	.	4
